Test results published in PubChem BioAssay (NCI).
Compounds without any hit were thinned out: in the full panel of roughly 83,000, 20% have a hit.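 Growth was measured after 48 h exposure to one concentration of compound in 96-well plates. Values under 10 count as active.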 Activity calls are given as the source filed them.

Each compound was assayed on SW-620 colon (assay: NCI-60 one-dose screen, 48 h (100 = growth as untreated, 0 = no growth, -100 = all killed)). Details: 10 µM unless noted.
Protocol: Growth inhibition of the SW-620 human tumor cell line is measured as a screen for anti-cancer activity. Cells are grown in 96 well plates and exposed to the test compound for 48 hours. Compounds are tested at a single concentration, which is 10^-5 M for most compounds. The reported endpoint is percent growth (GI% or GIPRCNT), where numbers from 0 - 100% represent growth inhibition, and numbers from -100% - 0 represent cell death. For example, a value of 40 represents 60% growth inhibition. A value of 0 means no net growth occurred over the course of the experiment. A value of -40 indicates 40% of cells at the beginning of the experiment died by the end of the experiment. A value of -100 means all cells are dead at the end of the experiment.
NCI-60 Human Tumor Cell Lines Screen was performed using the standard one-dose NCI protocol, which is described in more detail at https://dtp.cancer.gov/discovery_development/nci-60/default.htm.
Compounds with GIPRCNT values below 10 were considered active. Activity score was based on GIPRCNT using the following formula: […]
Score is 0 for GIPRCNT values of 100 or above, 50 for GIPRCNT values of 0, and 100 for GIPRCNT values of -100.
For N=C(N)c1ccc(-c2ccc(-c3ccc(-c4cccs4)s3)s2)cc1, the growth was 99.6% (inactive). In the case of C=C1C(=O)O[C@H]2[C@H]1CC/C(COC(=O)NCc1ccccc1OC)=C\CC[C@@]1(C)O[C@@H]21, the growth is reported as 0.256% (active). COc1ccncc1S(=O)(=O)NC(=O)Nc1ccc(Cl)c(Cl)c1 was tested, and the growth was 99.6% (inactive). With O=[N+]([O-])c1ccc(Sc2ncccn2)c([N+](=O)[O-])c1 the growth was 22.8% (inactive). For COc1cc(-c2ncn(/C=C\C(=O)OC(C)C)n2)cc(C(F)(F)F)c1, the growth was 0.254% (active). With COc1ccc(C(=O)n2nc(/C=C/c3ccc(O)c(OC)c3)cc2/C=C/c2ccc(O)c(OC)c2)cc1 the growth was 4.16% (active). With Cc1ccc(-c2nc(C(Cl)Cl)n3nc(-c4ccccc4)cc3n2)cc1 the growth was -22.4% (active). In the case of COc1ccc(C2CC(c3ccc(OC)cc3OC)=NN2c2ccc(S(N)(=O)=O)cc2)cc1 (stereo not given), the growth is reported as 101% (inactive). For O=C(Nc1ccc(NCCN2CCOCC2)nc1)c1ccc([N+](=O)[O-])cc1, the growth was 104% (inactive). For CCOC(=O)C1C(=O)C=C(c2ccc(OC)cc2)CC1c1sc(N(C)Cc2ccccc2)nc1Cl (stereo not given), the growth was 82.9% (inactive). For Oc1ccc2cc(Br)ccc2c1-c1c(O)ccc2cc(Br)ccc12, the growth was 48.3% (inactive). In the case of O=C([O][Sn]([O]C(=O)c1ccccn1)([c]1ccccc1)[c]1ccccc1)c1ccccn1, the growth is reported as 0.566% (active). With COc1ccc2c(c1)cn1c3ccc(OC)cc3[nH]c(=O)c21 the growth was -38.9% (active). C=C1CCC2C3(C)COC(c4c(OC)cccc4OC)OC3CCC2(C)C1C/C=C1/C(=O)OCC1O (stereo not given) was tested, and the growth was 16.2% (inactive). COc1cccc(-c2nc3sccn3c2-c2ccnc(NCCCNS(=O)(=O)c3ccc(F)cc3)c2)c1 was tested, and the growth was 41.7% (inactive). For CCN(CC)c1ccc2[nH]c3c(C(N)=O)cc(=O)c(=O)c=3oc2c1, the growth was 9.8% (active). For ClC(Cl)c1nc(-c2ccccc2)nc2cc(-c3ccccc3)nn12, the growth was 14.8% (inactive). With Cc1ccc(S(=O)(=O)n2cc(C(=O)C(=O)N3CCOCC3)c3ccccc32)cc1 the growth was 101% (inactive). For NC1=C(/C(N)=N/O)C(c2ccccc2)c2ccc3ccccc3c2O1 (stereo not given), the growth was 23% (inactive). In the case of COc1cccc(/C=C2\Oc3cc(OCCCN4CCCC4)ccc3C2=O)c1OC, the growth is reported as 98.6% (inactive). With CC1=NC2=CC=CC3=NC(C(Cl)(Cl)Cl)=NC(=N1)N23 the growth was 78.4% (inactive). For Cc1ccc(S(=O)(=O)NCCCNc2cc(-c3cn(C(C)(C)C)nc3-c3cccc(O)c3)ccn2)cc1, the growth was 19.1% (inactive). O=C1C(Cl)=C(Nc2ccccn2)C(=O)c2ccccc21 was tested, and the growth was 30.5% (inactive). Cc1cc(N)n(S(=O)(=O)c2oc(-c3ccccc3)nc2C#N)n1 was tested, and the growth was 48.9% (inactive). In the case of Nc1nc(-c2ccccc2)c(CCCOc2ccc(NC(=O)CBr)cc2)c(=O)[nH]1, the growth is reported as 108% (inactive). For Cn1c(=O)c2[nH]c(C3CC=CCC3)nc2n(C)c1=O (stereo not given), the growth was 101% (inactive). For O=C(NCc1cn(Cc2cccc(Oc3ccccc3)c2)nn1)c1cccnc1Nc1ccc(F)cc1, the growth was 44.7% (inactive). With COc1ccc2c(c1)OC1=C(C(=O)OC1)C2c1cc(OC)c2c(c1)OCO2 (stereo not given) the growth was 18.7% (inactive). For CCCCCCCC[C@@H](O)CC(=O)N[C@@H](CC(N)=O)C(=O)N[C@@H](CCC(N)=O)C(=O)N[C@@H](CC(=O)c1cc(C)cc(O)c1C(=O)c1c(O)cccc1O)CC(C)C, the growth was 18.3% (inactive). In the case of COc1ccc(C(=O)N2NC(=O)/C(=C/c3ccccc3F)N=C2c2ccccc2)cc1, the growth is reported as 111% (inactive). For Clc1cc2c(nn1)Nc1ccccc1S2, the growth was 103% (inactive). Clc1ccc(-c2nc3ccccc3s2)cc1Cl was tested, and the growth was 82.6% (inactive). For Cc1ccc2[nH]c(=O)c3c(c2c1)Oc1ncn2nc(-c4ccco4)nc2c1C3c1ccc(Cl)cc1 (stereo not given), the growth was 99% (inactive). Nc1nc(=O)c2ccccc2s1 was tested, and the growth was 116% (inactive). For Cn1ncc2c(Sc3ccc(Cl)cc3)ncnc21, the growth was 100% (inactive). In the case of CCN(CC)CCC(CNc1c2ccc(Cl)cc2nc2ccc(OC)cc12)c1ccccc1 (stereo not given), the growth is reported as -49.7% (active). In the case of COc1cc(/C=N\NC(=O)CN2CCN(c3cc4c(cc3F)c(=O)c(C(=O)N/N=C/c3cc(OC)c(OC)c(OC)c3)cn4C3CC3)CC2)cc(OC)c1OC, the growth is reported as 6.11% (active). With CCOC(=O)c1cn2c3c(cc(C)cc3c1=O)C(=O)/C(=C/c1ccccc1)C2 the growth was 101% (inactive). In the case of CC(C)(C)n1cc(-c2ccnc(NCCCNS(=O)(=O)c3ccc(F)cc3)c2)c(-c2cccc(O)c2)n1, the growth is reported as 8.4% (active). In the case of NC(=S)N/N=C(/CCN1CCCC1)CC(C1=C(O)C2=CCCCC2OC1=O)c1ccccc1 (stereo not given), the growth is reported as 69% (inactive).
